From PubChem BioAssay
Cardio protect = modulators protecting cardiomyocytes from myocardial damage; actives 0.63% (n = 360,000); protection from H2O2 cell death, % at 20 µM; H9c2 cardiomyocytes, H2O2 injury protection, ATPLite, 2 h; AID 588492;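 active means compounds giving at least 50% protection of heart cells from peroxide-induced death in the single-dose screen, raw or plate-pattern-corrected value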;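 further: 0% = DMSO wells with peroxide and 100% = DMSO wells without peroxide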
SUMO Mot1 rescue = blocks SUMOylation pathway, rescuing yeast Mot1-301 growth; S. cerevisiae Mot1-301 growth rescue, ATP luminescence, 38.5C; percent above DMSO median, 100 means doubled; growth rescue, % at 18.8 µM; actives 1% (n = 320,000);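 active means every valid replicate shows activation above 250% relative to neutral control wells; inactive means the rest, any valid replicate at or below 250%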;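 further: OY570 slx delta 5 strain wells were the positive control but not used for scaling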
GRIN3A LBD mod = modulators (binders) of human NR3A ligand-binding domain | NR3A LBD differential scanning fluorimetry, Tm shift; 0% = protein alone, 100% = glycine-bound protein | Tm shift relative to glycine control, % at 25 µM | actives 2.5% (n = 340,000);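 active means melting temperature shift of at least 10% of the positive control shift, at one fixed dose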
NTR1 agonist = agonists of human neurotensin receptor NTR1 | NTR1-U2OS beta-arrestin-GFP spot imaging, agonist mode | activation, % at 20 µM | actives 0.17% (n = 330,000) | AID 493036;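 active means activation at or above 40% of the spot to cytoplasm intensity ratio, with at least 20 cells analyzed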;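 further: 0% = DMSO without peptide and 100% = 100 nM NTR1 peptide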
AI-2 QS mod = modulators of Vibrio harveyi AI-2 quorum sensing system. activity change, % at 7.5 µM. Vibrio harveyi JMH597 AI-2 luminescence/OD600 ratio, 9 h; active compounds read low; strain lacks LuxN and CqsS sensors; 0 = neutral-control median. actives 0.4% (n = 300,000). AID 2094; in the data active means activity change below about -75%, passing the limit was not always enough;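 further: luminescence divided by OD600 gain over 9 h not by final OD600 alone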
AHR activator = activates the human aryl hydrocarbon receptor; activation, % at 5 µM; actives 2.5% (n = 320,000); AHR-responsive luciferase reporter cells, luminescence; P35869; in the data active means activation above about 47%;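 further: 0% = vehicle wells and 100% = reference agonist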
Target sequence (P35869 whole entry, looked up): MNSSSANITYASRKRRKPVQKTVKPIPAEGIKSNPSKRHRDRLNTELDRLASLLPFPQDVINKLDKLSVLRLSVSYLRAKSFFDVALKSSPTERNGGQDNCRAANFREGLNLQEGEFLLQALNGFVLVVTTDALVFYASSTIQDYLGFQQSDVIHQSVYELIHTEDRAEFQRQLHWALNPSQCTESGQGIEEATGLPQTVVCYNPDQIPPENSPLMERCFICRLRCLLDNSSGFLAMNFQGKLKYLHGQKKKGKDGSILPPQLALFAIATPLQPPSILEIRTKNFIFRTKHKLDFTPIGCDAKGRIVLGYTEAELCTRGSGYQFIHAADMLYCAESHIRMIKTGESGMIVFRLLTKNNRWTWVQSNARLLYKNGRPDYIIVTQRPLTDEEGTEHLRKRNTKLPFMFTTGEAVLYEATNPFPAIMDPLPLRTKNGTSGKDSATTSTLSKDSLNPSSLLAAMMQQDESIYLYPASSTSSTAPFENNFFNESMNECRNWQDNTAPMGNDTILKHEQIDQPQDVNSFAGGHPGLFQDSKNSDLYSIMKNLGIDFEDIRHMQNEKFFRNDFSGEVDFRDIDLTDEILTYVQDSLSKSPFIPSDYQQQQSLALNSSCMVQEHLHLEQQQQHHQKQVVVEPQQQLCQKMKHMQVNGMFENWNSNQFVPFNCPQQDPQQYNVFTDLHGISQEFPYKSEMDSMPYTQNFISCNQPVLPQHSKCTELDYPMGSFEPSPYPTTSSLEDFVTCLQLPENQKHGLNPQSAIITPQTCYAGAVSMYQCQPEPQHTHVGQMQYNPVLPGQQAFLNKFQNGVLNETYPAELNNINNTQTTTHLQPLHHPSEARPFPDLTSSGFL
* hit, by the source's call; · = no result shown. Compounds with a hit are over-represented: about 6.2% of the library has one in this group of screens.

SMILES | Cardio protect | SUMO Mot1 rescue | GRIN3A LBD mod | NTR1 agonist | AI-2 QS mod | AHR activator
Cn1c(O)c(/C=N/Nc2ccccc2)c(=O)n(C)c1=O | 2.1 | 212.6 | -1.0 | 1.1 | -16.7 | 58.4*
O=C(COC(=O)c1cccc(Br)c1)NCC1CCCO1 (stereo unspecified) | 3.5 | -13.9 | -7.3 | 0.4 | · | -3.0
CN(CC(=O)Nc1ccc(F)cc1)C(=O)CCc1nc2ccccc2c(=O)[nH]1 | 60.1* | -16.5 | 2.0 | 0.5 | 16.0 | 3.5
Oc1ccccc1C=NN=Cc1c(O)ccc2ccccc12 | -3.9 | · | -15.4 | · | · | ·
CC(=O)Nc1ccc(NC(=O)COC(=O)c2cc([N+](=O)[O-])ccc2N2CCOCC2)cc1 | -6.0 | -0.3 | 23.2* | 0.0 | 17.8 | 2.3
Cc1ccc(NC2CCCN(C(=O)CSc3ccncc3)C2)cc1C (stereo unspecified) | 4.5 | 39.3 | 1.5 | 0.9 | 31.1 | ·
COc1ccc(-c2nc(CS(=O)CC(=O)NCc3ccc(Cl)cc3)c(C)o2)cc1OC (stereo unspecified) | 5.0 | 3.5 | -3.0 | 1.0 | · | 9.2
CCOC(=O)c1c(NC(=O)COC(=O)CCOc2cc(C)ccc2C)sc(C(=O)N(C)C)c1C | 3.7 | · | 1.8 | · | · | ·
CC(=O)Nc1ccc(NC(=O)CSc2nnc(NC(=O)c3cccc(F)c3)s2)cc1 | -21.5 | -15.5 | 30.5* | -1.0 | -5.2 | 11.8
Cc1cc(N/N=C/c2ccc(Cl)cc2)nc(NCc2ccccc2)n1 | -22.4 | 165.6 | 27.5* | 17.7 | 10.5 | 26.5
O=C(N/N=C/c1c(-c2ccccc2)[nH]c2ccccc12)c1cccnc1 | 20.1 | 19.6 | -36.5 | -0.1 | 5.3 | 73.5*
O=C(COc1ccc([N+](=O)[O-])cc1)Nc1ccc(NC(=O)c2ccccc2)cc1 | -2.8 | 146.9 | 13.2* | 0.1 | 19.8 | -2.5
CCCC[n+]1c2ccccc2cc2ccccc21 | -7.8 | 18.5 | 22.2* | 5.3 | 7.2 | 14.4
CC(C)(C)c1nnc(N/N=C/c2ccccc2O)n(N)c1=O | 52.0* | -22.9 | -3.4 | -1.5 | -34.4 | -2.9
Cc1ccc(NC(=O)Cc2csc(-c3ccccc3)n2)cc1F | -17.5 | -18.8 | -14.1 | -0.7 | 3.4 | 20.4
O=C(Nc1ccc(F)cc1)c1cc(-c2ccncc2)nc2c(Cl)cccc12 | 4.5 | -23.5 | 0.3 | 3.5 | 11.9 | 68.7*
Cc1c(C(=O)OCC(=O)Nc2cccc(S(N)(=O)=O)c2)oc2c1ccc1ccccc12 | 5.2 | 7.2 | 14.7* | 17.9 | 29.0 | 6.1
CCC(C)C(NC(=O)C(Cc1ccc(O)cc1)NC(=O)OCc1ccccc1)C(=O)OC (stereo unspecified) | -9.3 | · | · | · | · | ·
O=C(NNC(=O)c1cc2ccccc2cc1O)Nc1ccc(Br)cc1 | 0.9 | 38.2 | 19.4* | 1.6 | 25.6 | 5.3
O=C(N/N=C/c1ccc(-c2cccc(C(F)(F)F)c2)o1)c1ccccc1O | 14.4 | -0.7 | 20.5* | 18.5 | -1.1 | 17.7
O=C(c1sc2ccccc2c1Cl)N1CCN(CCc2ccccn2)CC1 | 3.8 | -6.9 | -2.0 | 2.0 | 21.3 | -0.7
O=C(NCc1cccnc1)c1cc2nc(-c3ccc4c(c3)OCO4)cc(C(F)(F)F)n2n1 | 3.1 | 41.8 | 0.3 | 2.0 | 13.7 | 9.6
COc1ccc(Nc2nc(N)nc(C(F)(F)F)n2)c(OC)c1 | 1.9 | -12.2 | -0.6 | 0.4 | 3.2 | 76.0*
Cc1nc2ccccc2cc1OCc1ccc(Cl)cc1 | -18.3 | 12.0 | -13.3 | 0.1 | -54.9 | -5.0
NC(=O)N/N=C/c1cccc(C(F)(F)F)c1 | 1.4 | 0.3 | 0.0 | -1.2 | 27.0 | -0.1
COCC(C)NC(=O)c1cc2cccc([N+](=O)[O-])c2[nH]1 (stereo unspecified) | 0.7 | -5.6 | -0.4 | 1.3 | · | 22.9
CN1CCc2c(sc(/N=C/c3c[nH]c4ccccc34)c2C#N)C1 | 4.1 | 8.0 | -6.6 | -1.4 | 8.5 | 48.0*
Cc1[nH]c2ccc(C(=O)Nc3ccncc3)cc2c1C | -2.2 | 3.4 | 9.1 | 0.4 | 22.9 | -0.2
O=C(Oc1ccc[nH]c1=O)C1CC1 | 6.4 | · | · | · | · | ·
